Reference: PubChem BioAssay
For part of these data: Entries with a potency or affinity are not part of this list. Activity calls are given as the source filed them. Unless noted, how the calls were made is not given here.

Assays:
[1] = antimalarial activity against Dd2 strain (AID 2302;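 active means growth inhibition above 50% at the single 2 µM test dose, taken to imply half-maximal potency below 2 µM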;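 further: 0% = DMSO untreated growth and 100% = chloroquine plus artemisinin killed control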); settings: P. falciparum Dd2 in RBCs, LDH growth readout, 72 h; at 2 µM; active compounds read high
[2] = HepG2 cytotoxicity, primary screen, cytotoxicity control for P. falciparum antimalarial project, cell-based, ATP luminescence (AID 2303;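 active means inhibition above 50%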;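 further: 0% = DMSO wells and 100% = digitonin-killed cells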); settings: HepG2 viability, 24-48 h, at 10 µM, active compounds read high
[3] = target: L-lactate dehydrogenase (Plasmodium falciparum (isolate CDC / Honduras)) (UniProt Q27743); experiment: PfLDH activity inhibition – cell lysate, 3D7 strain, counter-screen for P. falciparum growth inhibition project (AID 2304);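 further: 0% = vehicle and 100% = reference inhibitor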; settings: P. falciparum 3D7 crude extract, LDH APAD/NBT absorbance; at 2 µM; active compounds read high
[4] = inhibition of 3D7 malaria parasite growth – strain 3D7 (AID 2306);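 further: 0% = DMSO wells and 100% = chloroquine plus artemisinin control wells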; settings: P. falciparum 3D7 erythrocytic growth, LDH absorbance, 72 h; at 2 µM; active compounds read high
[5] = target: Calcium-dependent protein kinase 1 (Plasmodium falciparum (isolate 3D7)) (UniProt P62344); experiment: PfCDPK1 kinase inhibitors, biochemical, TCAMS library (AID 1159585; cut-off not given, nearly all actives have IC50 up to about 0.98 µM;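 further: inhibitors leave more ATP so luminescence rises with inhibition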); settings: recombinant PfCDPK1, Kinase-Glo ATP depletion luminescence
[6] = target: Plasmodium falciparum protein kinase 6 (PK6, PF3D7_1337100) (UniProt Q8IDW1); experiment: PfPK6 kinase inhibitors, biochemical, TCAMS library (AID 1159586); settings: recombinant PfPK6, Kinase-Glo ATP depletion luminescence
[7] = target: Protein kinase 7 (PK7), Plasmodium falciparum 3D7 (PF3D7_0213400) (UniProt Q7YTF7); experiment: inhibition of Plasmodium PK7 catalytic activity – biochemical, TCAMS antimalarial set, Kinase-Glo luminescence (AID 1159587); settings: recombinant PfPK7, Kinase-Glo ATP depletion luminescence
[8] = target: Calcium-dependent protein kinase 4 (Plasmodium falciparum (isolate 3D7)) (UniProt Q8IBS5); experiment: PfCDPK4 kinase inhibitors, biochemical, TCAMS library (AID 1159588; cut-off not given, nearly all actives have IC50 up to about 0.91 µM); settings: recombinant PfCDPK4, Kinase-Glo ATP depletion luminescence
Sequence of Calcium-dependent protein kinase 4 (Plasmodium falciparum (isolate 3D7)) (Q8IBS5 whole entry, looked up): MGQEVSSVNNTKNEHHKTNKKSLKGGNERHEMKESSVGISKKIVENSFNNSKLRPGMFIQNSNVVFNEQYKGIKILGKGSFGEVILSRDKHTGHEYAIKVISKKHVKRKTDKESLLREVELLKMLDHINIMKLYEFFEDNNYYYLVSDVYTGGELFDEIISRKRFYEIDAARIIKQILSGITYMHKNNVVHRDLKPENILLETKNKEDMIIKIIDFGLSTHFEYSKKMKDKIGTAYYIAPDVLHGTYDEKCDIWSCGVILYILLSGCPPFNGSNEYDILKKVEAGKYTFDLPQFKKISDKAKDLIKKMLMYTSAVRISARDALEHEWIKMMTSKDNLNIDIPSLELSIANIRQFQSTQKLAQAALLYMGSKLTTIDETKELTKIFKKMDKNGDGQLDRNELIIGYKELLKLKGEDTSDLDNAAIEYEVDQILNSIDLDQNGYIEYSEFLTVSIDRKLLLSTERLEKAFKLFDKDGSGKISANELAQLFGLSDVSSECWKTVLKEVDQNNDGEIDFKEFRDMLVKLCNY

Sequence of Calcium-dependent protein kinase 1 (Plasmodium falciparum (isolate 3D7)) (P62344 whole entry, looked up): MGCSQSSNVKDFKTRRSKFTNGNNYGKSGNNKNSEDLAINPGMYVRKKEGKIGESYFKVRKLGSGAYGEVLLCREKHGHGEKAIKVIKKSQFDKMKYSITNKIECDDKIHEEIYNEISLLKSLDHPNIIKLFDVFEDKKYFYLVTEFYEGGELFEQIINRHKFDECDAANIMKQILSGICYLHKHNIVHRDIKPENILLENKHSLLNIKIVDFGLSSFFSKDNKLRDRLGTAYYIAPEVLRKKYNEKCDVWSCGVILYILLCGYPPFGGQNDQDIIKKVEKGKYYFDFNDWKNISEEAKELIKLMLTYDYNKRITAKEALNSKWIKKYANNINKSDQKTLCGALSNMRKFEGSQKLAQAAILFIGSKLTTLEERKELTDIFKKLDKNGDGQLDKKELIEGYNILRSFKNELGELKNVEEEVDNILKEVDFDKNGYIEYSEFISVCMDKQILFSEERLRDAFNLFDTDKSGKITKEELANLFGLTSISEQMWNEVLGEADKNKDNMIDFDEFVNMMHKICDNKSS
Sequence of L-lactate dehydrogenase (Plasmodium falciparum (isolate CDC / Honduras)) (Q27743 whole entry, looked up): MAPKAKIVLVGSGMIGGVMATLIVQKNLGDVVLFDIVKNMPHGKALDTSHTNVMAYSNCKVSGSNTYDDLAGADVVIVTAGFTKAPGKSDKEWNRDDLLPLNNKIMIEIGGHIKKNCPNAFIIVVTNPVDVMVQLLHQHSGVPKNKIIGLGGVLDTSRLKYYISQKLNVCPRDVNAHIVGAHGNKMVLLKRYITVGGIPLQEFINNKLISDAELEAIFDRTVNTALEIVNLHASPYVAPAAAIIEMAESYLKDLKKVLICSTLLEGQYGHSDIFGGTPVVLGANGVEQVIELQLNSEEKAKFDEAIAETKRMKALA
Sequence of Plasmodium falciparum protein kinase 6 (PK6, PF3D7_1337100) (Q8IDW1 1-305): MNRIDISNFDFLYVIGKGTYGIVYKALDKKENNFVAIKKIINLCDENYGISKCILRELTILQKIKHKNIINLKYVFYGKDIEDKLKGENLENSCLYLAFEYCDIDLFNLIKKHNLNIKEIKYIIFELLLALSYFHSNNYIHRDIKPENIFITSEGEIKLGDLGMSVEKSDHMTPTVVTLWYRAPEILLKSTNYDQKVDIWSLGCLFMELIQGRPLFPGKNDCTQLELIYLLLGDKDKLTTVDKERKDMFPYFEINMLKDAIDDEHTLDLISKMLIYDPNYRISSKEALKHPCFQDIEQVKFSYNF
Sequence of Protein kinase 7 (PK7), Plasmodium falciparum 3D7 (PF3D7_0213400) (Q7YTF7 1-343): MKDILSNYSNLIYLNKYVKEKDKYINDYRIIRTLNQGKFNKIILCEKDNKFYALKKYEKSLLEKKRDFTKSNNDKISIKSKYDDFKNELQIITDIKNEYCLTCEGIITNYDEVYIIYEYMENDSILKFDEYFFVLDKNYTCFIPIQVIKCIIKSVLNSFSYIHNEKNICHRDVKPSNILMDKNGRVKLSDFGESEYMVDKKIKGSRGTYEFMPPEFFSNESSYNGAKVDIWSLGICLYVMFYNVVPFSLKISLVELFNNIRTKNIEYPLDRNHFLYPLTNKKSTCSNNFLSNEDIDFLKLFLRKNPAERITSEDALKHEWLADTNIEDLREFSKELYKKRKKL

CCOC(=O)C1=C(C)NC2=C(C(=O)CCC2)C1c1cn(Cc2ccc(Cl)cc2Cl)nc1-c1ccccc1 (configuration not stated)
inactive: inhibition [2] -5% | inhibition [3] -2% | outcome [5] | outcome [6] | outcome [7] | outcome [8]
active: growth inhibition [1] 96% | growth inhibition [4] 100%

COc1cc(Cc2cnc(N)nc2N)cc(OCCCCC2SC(=O)NC2=O)c1Br (configuration not stated)
inactive: growth inhibition [1] -2% | inhibition [2] 15% | inhibition [3] 4% | outcome [5] | outcome [6] | outcome [7] | outcome [8]
active: growth inhibition [4] 94%

CCN(CC)c1ccc(C=CC(=O)NCCN2CCC(N(C)C3CCCCC3C)CC2)cc1 (configuration not stated)
active: growth inhibition [4] 88%
inactive: growth inhibition [1] 18% | inhibition [2] 29% | inhibition [3] -3% | outcome [5] | outcome [6] | outcome [7] | outcome [8]

c1ccc(C2CCN(Cc3ccc(-c4c[nH]c5nc(NC6CCCC6)ncc45)cc3)CC2)cc1
active: growth inhibition [4] 82%
inactive: growth inhibition [1] 9% | inhibition [2] 39% | inhibition [3] -1% | outcome [5] | outcome [6] | outcome [7] | outcome [8]

Fc1ccc(-c2csc3ncnc(Cl)c23)cc1
inactive: inhibition [2] 3% | inhibition [3] -1% | outcome [5] | outcome [6] | outcome [7] | outcome [8]
active: growth inhibition [1] 95% | growth inhibition [4] 94%

COc1ccc(S(=O)(=O)NC2CCN(c3ccnc4cc(Cl)ccc34)C2)cc1 (configuration not stated)
inactive: inhibition [2] 12% | inhibition [3] -2% | outcome [5] | outcome [6] | outcome [7] | outcome [8]
active: growth inhibition [1] 86% | growth inhibition [4] 100%

COc1ccc2c(NN=C(C)c3ccccn3)cc(C)nc2c1
active: growth inhibition [1] 51% | growth inhibition [4] 102%
inactive: inhibition [2] 33% | inhibition [3] -5% | outcome [5] | outcome [6] | outcome [7] | outcome [8]

CN1CCN(Cc2ccc(-c3ccc4c(Nc5ccc(Oc6ccccn6)cc5)ccnc4c3)o2)CC1
active: growth inhibition [1] 99% | growth inhibition [4] 101%
inactive: inhibition [2] 13% | inhibition [3] -3% | outcome [5] | outcome [6] | outcome [7] | outcome [8]

COc1ccc(CCN(C)CCOc2ccc(NC(=O)c3ccc([N+](=O)[O-])c4c(=O)c5ccccc5[nH]c34)cc2)cc1OC
active: growth inhibition [4] 91%
inactive: growth inhibition [1] 25% | inhibition [2] 38% | inhibition [3] -2% | outcome [5] | outcome [6] | outcome [7] | outcome [8]

FC(F)(F)COc1ccc(CNCCCCCCNCc2ccc(OCC(F)(F)F)c3ccccc23)c2ccccc12
inactive: inhibition [3] 3% | outcome [5] | outcome [6] | outcome [7] | outcome [8]
active: growth inhibition [1] 93% | inhibition [2] 99% | growth inhibition [4] 102%

CC(=O)c1c(Cc2cccc(C(F)(F)F)c2)c[nH]c1C
active: growth inhibition [1] 92% | growth inhibition [4] 94%
inactive: inhibition [2] 6% | inhibition [3] 7% | outcome [5] | outcome [6] | outcome [7] | outcome [8]

CNC(=O)c1cc(NCCCNCc2ccc(Cl)c(C(F)(F)F)c2)nc2ccccc12
inactive: growth inhibition [1] 7% | inhibition [2] 25% | inhibition [3] -1% | outcome [5] | outcome [6] | outcome [7] | outcome [8]
active: growth inhibition [4] 91%

CCCCN1C(=O)C(c2ccccc2)(c2ccccc2)N=C1N
inactive: growth inhibition [1] 34% | inhibition [2] 19% | inhibition [3] 7% | outcome [5] | outcome [6] | outcome [7] | outcome [8]
active: growth inhibition [4] 87%

O=c1cc(NCCCNCc2ccc(Cl)c(Cl)c2)[nH]c2cc(F)cc(F)c12
inactive: inhibition [2] 11% | inhibition [3] 0% | outcome [5] | outcome [6] | outcome [7] | outcome [8]
active: growth inhibition [1] 94% | growth inhibition [4] 102%

OCC1CCN(Cc2ccc(-c3ccc(-c4nc5ccc(F)cc5[nH]4)s3)cc2)CC1
active: growth inhibition [1] 98% | growth inhibition [4] 101%
inactive: inhibition [2] 14% | inhibition [3] -3% | outcome [5] | outcome [6] | outcome [7] | outcome [8]

Cc1cc2nc(-c3ccc(C(=O)NC4CCN(Cc5ccccc5)CC4)cc3)[nH]c2cc1C
active: growth inhibition [1] 99% | growth inhibition [4] 93%
inactive: inhibition [2] -6% | inhibition [3] -5% | outcome [5] | outcome [6] | outcome [7] | outcome [8]

CCOC(=O)c1ccc(NCc2ccccn2)cc1
inactive: growth inhibition [1] -2% | inhibition [2] -3% | inhibition [3] -6% | outcome [5] | outcome [6] | outcome [7] | outcome [8]
active: growth inhibition [4] 99%

CCc1ccc(NC(=O)c2cccc(CN3CCCN(Cc4cccc(O)c4)CC3)c2)cc1
active: growth inhibition [1] 50% | inhibition [2] 53% | growth inhibition [4] 99%
inactive: inhibition [3] 3% | outcome [5] | outcome [6] | outcome [7] | outcome [8]

c1ccc(Oc2ccc(Nc3nncc4ccccc34)cc2)cc1
inactive: inhibition [2] 20% | inhibition [3] 1% | outcome [5] | outcome [6] | outcome [7] | outcome [8]
active: growth inhibition [1] 82% | growth inhibition [4] 86%

Cc1cccc2[nH]c(-c3cccc(-c4cccc(NC(=O)c5cccnc5)c4)c3)nc12
inactive: inhibition [2] 28% | inhibition [3] -5% | outcome [5] | outcome [6] | outcome [7] | outcome [8]
active: growth inhibition [1] 56% | growth inhibition [4] 101%

COc1ccc(CN(C)CCCc2ccc(NC(=O)c3cc4ccccc4[nH]3)cc2)cc1OC
inactive: growth inhibition [1] 31% | inhibition [2] 39% | inhibition [3] -5% | outcome [5] | outcome [6] | outcome [7] | outcome [8]
active: growth inhibition [4] 97%

COc1ccc(CCN(C)CCOc2ccc(NC(=O)c3cccc4cc5ccccc5nc34)cc2)cc1OC
inactive: inhibition [2] 37% | inhibition [3] -5% | outcome [5] | outcome [6] | outcome [7] | outcome [8]
active: growth inhibition [1] 99% | growth inhibition [4] 100%

CC(C)(C)OC(=O)N1CCC(C2CCN(C(=O)OC(C)(C)C)CC2)CC1
active: growth inhibition [4] 86%
inactive: growth inhibition [1] 28% | inhibition [2] -6% | inhibition [3] 1% | outcome [5] | outcome [6] | outcome [7] | outcome [8]

COc1ccc2nccc(NC(=O)N3CCC(NCc4cc5ccccc5[nH]4)CC3)c2n1
inactive: growth inhibition [1] 29% | inhibition [2] 27% | inhibition [3] -5% | outcome [5] | outcome [6] | outcome [7] | outcome [8]
active: growth inhibition [4] 85%

Fc1ccc2nc(-c3ccc(-c4ccc(CNCCc5ccncc5)cc4)cc3)[nH]c2c1
active: growth inhibition [1] 97% | growth inhibition [4] 100%
inactive: inhibition [2] 23% | inhibition [3] 0% | outcome [5] | outcome [6] | outcome [7] | outcome [8]

O=C(NCCCCCN1CCC(c2c[nH]c3ccccc23)CC1)c1ccc(-c2ccccc2)nc1
inactive: growth inhibition [1] 13% | inhibition [2] 43% | inhibition [3] 1% | outcome [5] | outcome [6] | outcome [7] | outcome [8]
active: growth inhibition [4] 87%

CC(=O)c1sc(NC(=O)Nc2ccc(C)cc2C)nc1C
inactive: inhibition [2] 5% | inhibition [3] 0% | outcome [5] | outcome [6] | outcome [7] | outcome [8]
active: growth inhibition [1] 68% | growth inhibition [4] 96%

O=C(CSc1nccn1C1CCCC1)Nc1cc(C(F)(F)F)ccc1Cl
active: growth inhibition [1] 94% | growth inhibition [4] 96%
inactive: inhibition [2] -4% | inhibition [3] -2% | outcome [5] | outcome [6] | outcome [7] | outcome [8]

CC1CN(Cc2ccc(-c3ccc(-c4nc5ccc(F)cc5[nH]4)cc3)cc2)CC(C)O1 (configuration not stated)
inactive: inhibition [2] 40% | inhibition [3] -1% | outcome [5] | outcome [6] | outcome [7] | outcome [8]
active: growth inhibition [1] 93% | growth inhibition [4] 96%

Cc1c2c(nn1-c1ccccc1)C(c1ccccc1)N(c1ccccc1)C2=O (configuration not stated)
inactive: inhibition [2] 42% | inhibition [3] 1% | outcome [5] | outcome [6] | outcome [7] | outcome [8]
active: growth inhibition [1] 96% | growth inhibition [4] 92%

NC(N)=Nc1nc(-c2cccc(NC(=O)NCCc3c[nH]c4ccc(OCc5ccccc5)cc34)c2)cs1
active: growth inhibition [4] 101%
inactive: growth inhibition [1] 30% | inhibition [2] -2% | inhibition [3] 0% | outcome [5] | outcome [6] | outcome [7] | outcome [8]

COc1ccc(Nc2nccc(N3CCC(NC(=O)Nc4cccc(C(C)=O)c4)C3)n2)cc1 (configuration not stated)
inactive: inhibition [2] 29% | inhibition [3] -11% | outcome [5] | outcome [6] | outcome [7] | outcome [8]
active: growth inhibition [1] 79% | growth inhibition [4] 98%

COc1ccc(N2CCN(CCCCNC(=O)c3ccc(NC(=O)c4cc(C(F)(F)F)cc(C(F)(F)F)c4)cc3)CC2)cc1OC
inactive: inhibition [2] 9% | inhibition [3] 1% | outcome [5] | outcome [6] | outcome [7] | outcome [8]
active: growth inhibition [1] 100% | growth inhibition [4] 101%

O=C(Nc1cc(Cl)ccc1O)c1cnn2c(C(F)(F)F)cc(-c3cccs3)nc12
inactive: inhibition [2] 8% | inhibition [3] 1% | outcome [5] | outcome [6] | outcome [7] | outcome [8]
active: growth inhibition [1] 74% | growth inhibition [4] 100%

CN(CCc1ccccn1)c1cccc2c1nc(-c1cccnc1)n2CCNCc1ccccc1
active: growth inhibition [1] 97% | growth inhibition [4] 90%
inactive: inhibition [2] 12% | inhibition [3] 2% | outcome [5] | outcome [6] | outcome [7] | outcome [8]

CC(C)Cn1c(Sc2ccc(C#N)c([N+](=O)[O-])c2)nnc1-c1ccccc1
inactive: growth inhibition [1] 12% | inhibition [2] 17% | inhibition [3] 2% | outcome [5] | outcome [6] | outcome [7] | outcome [8]
active: growth inhibition [4] 83%

Cc1cc(NCCCCCCCCNc2cc(C)nc3ccccc23)c2ccccc2n1
inactive: growth inhibition [1] -1% | inhibition [3] -1% | outcome [5] | outcome [6] | outcome [7] | outcome [8]
active: inhibition [2] 59% | growth inhibition [4] 101%

Cc1ccc(NC(=O)Nc2ccc(S(=O)(=O)c3ccc(NC(=O)Nc4ccc(C)c(Cl)c4)cc3)cc2)cc1Cl
active: growth inhibition [4] 99%
inactive: growth inhibition [1] 42% | inhibition [2] 49% | inhibition [3] 4% | outcome [5] | outcome [6] | outcome [7] | outcome [8]

O=C(Cc1cccc2ccccc12)NC1CCN(c2ccnc3cc(Cl)ccc23)C1 (configuration not stated)
inactive: inhibition [2] 13% | inhibition [3] -2% | outcome [5] | outcome [6] | outcome [7] | outcome [8]
active: growth inhibition [1] 97% | growth inhibition [4] 82%
